Source: PubChem BioAssay AID1159580 (chemical genetic matrix, 2015)
Where “and” joins values, the source holds several entries; their conditions need not be identical. Equal entries are not always repeated. The campaign covered roughly 5,500 compounds. About 2,000 (36%) were called active. Roughly 18% stayed inconclusive and do not appear here. Cut-off read from the data, not from the text of the source: active = normalized growth mostly below about 0.91 (no sharp cut-off); inconclusive = no clear call, values can overlap the other calls; inactive = mostly above about 0.92. This is one part of the list.

Test: chemical genetic growth profiling, strain panel (AID 1159580);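 note: tested at 20 µM; growth read once vehicle control cultures reached saturation at 30 °C; 1 = growth at the plate median or of vehicle wells; lower values mean less growth of the strain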
Conditions: S. cerevisiae deletion strains, growth OD

Measured: normalized growth

CC(C)(O)CC[C@@H](O)[C@](C)(O)C1CC[C@@]2(O)C3=CC(=O)C4C[C@@H](O)[C@@H](O)C[C@]4(C)C3CC[C@]12C (stereo not given in full)
active: locus YLR262C, strain YPT6 (second series), active compounds read low 1.16 [resistant]
inactive: locus YAL013W, strain DEP1, active compounds read low 1.04 | locus YAL021C, strain ccr4, active compounds read low 0.991 | locus YAL026C, strain drs2, active compounds read low 1 | locus YAL030W, strain snc1, active compounds read low 0.999 | locus YBL061C, strain skt5, active compounds read low 1 | locus YBR009C, strain hhf1, active compounds read low 1.01 | locus YBR021W, strain FUR4, active compounds read low 0.984 | locus YBR023C, strain chs3, active compounds read low 0.996 | locus YBR171W, strain sec66, active compounds read low 0.99 | locus YBR229C, strain ROT2, active compounds read low 1 | locus YBR231C, strain swc5, active compounds read low 0.993 | locus YBR279W, strain paf1, active compounds read low 1.01 | locus YCL011C, strain gbp2, active compounds read low 1.01 | locus YCL016C, strain dcc1, active compounds read low 0.995 | locus YCL029C, strain bik1, active compounds read low 1 | locus YCL061C, strain MRC1, active compounds read low 1 | locus YCL069W, strain vba3, active compounds read low 1.03 | locus YCR088W, strain abp1, active compounds read low 0.999 | locus YDL005C, strain med2, active compounds read low 0.994 | locus YDL035C, strain GPR1, active compounds read low 1.03 | locus YDL040C, strain nat1, active compounds read low 0.98 | locus YDL074C, strain BRE1, active compounds read low 1.03 | locus YDL101C, strain DUN1, active compounds read low 1.02 | locus YDL185W, strain tfp1, active compounds read low 0.999 | locus YDL192W, strain arf1, active compounds read low 1 | locus YDR001C, strain nth1, active compounds read low 1 | locus YDR069C, strain doa4, active compounds read low 1.01 | locus YDR101C, strain arx1, active compounds read low 0.984 | locus YDR137W, strain rgp1, active compounds read low 0.976 | locus YDR150W, strain NUM1, active compounds read low 1.01 | locus YDR159W, strain sac3, active compounds read low 0.99 | locus YDR162C, strain NBP2, active compounds read low 1.03 | locus YDR195W, strain ref2 0.972 | locus YDR297W, strain sur2, active compounds read low 1.01 | locus YDR318W, strain mcm21, active compounds read low 1 | locus YDR334W, strain swr1, active compounds read low 1 | locus YDR335W, strain msn5, active compounds read low 1 | locus YDR388W, active compounds read low 0.993 | locus YDR392W, strain spt3, active compounds read low 0.976 | locus YDR502C, strain sam2, active compounds read low 1 | locus YEL003W, strain gim4, active compounds read low 1.01 | locus YEL037C, strain rad23, active compounds read low 0.992 | locus YEL061C, strain CIN8 (second series), active compounds read low 1 | locus YEL061C, strain CIN8, active compounds read low 1 | locus YER015W, strain faa2, active compounds read low 1 | locus YER016W, strain bim1, active compounds read low 0.996 | locus YER110C, active compounds read low 0.994 | locus YER111C, strain swi4, active compounds read low 1.01 | locus YER155C, strain BEM2 (second series), active compounds read low 0.996 | locus YER155C, strain BEM2, active compounds read low 1 | locus YER167W, strain BCK2, active compounds read low 1.02 | locus YFR010W, strain ubp6, active compounds read low 1 | locus YGL078C, strain dbp3, active compounds read low 1 | locus YGL086W, strain mad1, active compounds read low 1 | locus YGL167C, strain pmr1, active compounds read low 1 | locus YGL173C, strain kem1, active compounds read low 1 | locus YGL227W, strain vid30, active compounds read low 0.999 | locus YGL240W, strain doc1, active compounds read low 0.98 | locus YGL248W, strain PDE1, active compounds read low 1.01 | locus YGL253W, strain hxk2, active compounds read low 1.01 | locus YGR078C, strain PAC10, active compounds read low 1.03 | locus YGR135W, strain pre9, active compounds read low 0.997 | locus YGR229C, strain SMI1, active compounds read low 1.04 | locus YGR252W, strain gcn5, active compounds read low 0.995 | locus YHR013C, strain ard1, active compounds read low 0.995 | locus YHR027C, strain rpn1, active compounds read low 0.997 | locus YHR030C, strain SLT2, active compounds read low 1.01 and 1 | locus YHR079C, strain IRE1 (second series), active compounds read low 1.02 | locus YHR079C, strain IRE1, active compounds read low 0.988 | locus YHR094C, strain hxt1, active compounds read low 0.995 | locus YHR129C, strain ARP1, active compounds read low 1.01 | locus YHR142W, strain chs7, active compounds read low 1.01 | locus YHR200W, strain rpn10, active compounds read low 1.01 | locus YIL066C, strain RNR3, active compounds read low 1.04 | locus YIL073C, strain SPO22, active compounds read low 1.02 | locus YIL125W, strain kgd1, active compounds read low 1 | locus YIR030C, strain dcg1, active compounds read low 1 | locus YJL092W, strain hpr5, active compounds read low 0.998 | locus YJL095W, strain BCK1 (second series), active compounds read low 1 | locus YJL095W, strain BCK1, active compounds read low 1.03 and 1.04 | locus YJL115W, strain asf1, active compounds read low 1 | locus YJL129C, strain trk1, active compounds read low 1.01 | locus YJL134W, strain LCB3, active compounds read low 1.01 | locus YJL154C, strain vps35, active compounds read low 0.994 | locus YJL164C, strain tpk1, active compounds read low 1.01 | locus YJL166W, strain qcr8, active compounds read low 1 | locus YJL168C, strain set2, active compounds read low 1 | locus YJL187C, strain SWE1 (second series), active compounds read low 1.02 | locus YJL187C, strain SWE1, active compounds read low 1.02 | locus YJR043C, strain POL32, active compounds read low 1.02 | locus YJR066W, strain TOR1, active compounds read low 0.93 | locus YKL009W, strain mrt4, active compounds read low 0.995 | locus YKL068W, active compounds read low 0.993 | locus YKL085W, strain MDH1 (second series), active compounds read low 1.01 | locus YKL085W, strain MDH1, active compounds read low 1.01 | locus YKL160W, strain elf1, active compounds read low 1 | locus YKR001C, strain vps1, active compounds read low 0.985 | locus YKR026C, strain gcn3, active compounds read low 0.989 | locus YKR091W, strain srl3, active compounds read low 0.997 | locus YLL001W, strain dnm1, active compounds read low 1 | locus YLL026W, active compounds read low 0.994 | locus YLL041C, strain sdh2, active compounds read low 0.994 | locus YLR027C, strain aat2, active compounds read low 1.01 | locus YLR039C, strain RIC1, active compounds read low 1.01 | locus YLR058C, strain SHM2, active compounds read low 1.01 | locus YLR102C, strain apc9, active compounds read low 0.992 | locus YLR113W, strain HOG1, active compounds read low 1.02 | locus YLR221C, strain rsa3, active compounds read low 0.996 | locus YLR258W, strain gsy2, active compounds read low 0.998 | locus YLR262C, strain YPT6, active compounds read low 1.05 | locus YLR268W, strain sec22, active compounds read low 1 | locus YLR320W, strain mms22, active compounds read low 0.996 | locus YLR330W, strain CHS5, active compounds read low 1.01 | locus YLR342W, strain FKS1 (second series), active compounds read low 1.02 | locus YLR342W, strain FKS1, active compounds read low 1.03 | locus YLR357W, strain rsc2, active compounds read low 0.999 | locus YLR370C, strain arc18, active compounds read low 0.991 | locus YLR371W, strain rom2, active compounds read low 0.99 | locus YLR384C, strain iki3, active compounds read low 0.985 | locus YLR418C, strain cdc73, active compounds read low 0.99 | locus YML016C, strain PPZ1, active compounds read low 1.01 | locus YML032C, strain rad52, active compounds read low 0.998 | locus YML120C, strain ndi1, active compounds read low 0.996 | locus YML124C, strain tub3, active compounds read low 0.996 | locus YMR058W, strain fet3, active compounds read low 1 | locus YMR078C, strain ctf18, active compounds read low 1.01 | locus YMR125W, strain sto1, active compounds read low 0.983 | locus YMR129W, active compounds read low 0.998 | locus YMR205C, strain PFK2, active compounds read low 1.04 | locus YMR223W, strain ubp8, active compounds read low 0.998 | locus YMR231W, strain pep5, active compounds read low 0.969 | locus YMR307W, strain GAS1, active compounds read low 1.1 | locus YNL067W, strain RPL9B, active compounds read low 1.02 | locus YNL071W, strain lat1, active compounds read low 1 | locus YNL153C, strain GIM3, active compounds read low 1.03 | locus YNL183C, strain NPR1, active compounds read low 0.973 | locus YNL209W, strain ssb2, active compounds read low 1.02 | locus YNL233W, strain BNI4, active compounds read low 1.03 | locus YNL248C, strain rpa49, active compounds read low 0.996 | locus YNL250W, strain rad50, active compounds read low 1.01 | locus YNL271C, strain bni1, active compounds read low 1 | locus YNL298W, strain CLA4, active compounds read low 0.988 | locus YNL307C, strain MCK1, active compounds read low 0.992 | locus YNL322C, strain KRE1 (second series), active compounds read low 0.983 | locus YNR049C, strain mso1, active compounds read low 0.991 | locus YNR052C, strain pop2, active compounds read low 0.993 | locus YOL012C, strain htz1 0.787 | locus YOL147C, strain pex11, active compounds read low 0.99 | locus YOR001W, strain rrp6, active compounds read low 1.01 | locus YOR061W, strain CKA2, active compounds read low 1.01 | locus YOR069W, strain VPS5, active compounds read low 1 | locus YOR070C, strain gyp1, active compounds read low 1 | locus YOR080W, strain dia2, active compounds read low 0.996 | locus YOR083W, strain WHI5, active compounds read low 1.01 | locus YOR106W, strain vam3, active compounds read low 1.01 | locus YOR136W, strain idh2, active compounds read low 1 | locus YOR144C, strain elg1, active compounds read low 0.996 | locus YOR184W, strain ser1, active compounds read low 1 | locus YOR231W, strain MKK1, active compounds read low 0.978 | locus YOR265W, strain rbl2, active compounds read low 1 | locus YOR270C, strain vph1, active compounds read low 1.06 | locus YOR290C, strain snf2, active compounds read low 0.995 | locus YOR316C, strain cot1, active compounds read low 0.989 | locus YPL051W, strain arl3, active compounds read low 1.01 | locus YPL055C, strain LGE1, active compounds read low 1.04 | locus YPL078C, strain atp4, active compounds read low 1.01 | locus YPL106C, strain sse1, active compounds read low 1.01 | locus YPL240C, strain hsp82, active compounds read low 0.995 | locus YPL256C, strain CLN2, active compounds read low 0.996 | locus YPR119W, strain clb2, active compounds read low 1 | locus YPR141C, strain kar3, active compounds read low 0.998 | locus YPR163C, strain tif3, active compounds read low 1 | locus YPR167C, strain met16, active compounds read low 0.999 | strain wtn01, active compounds read low 0.99
